Marburg entry inh: inhibitors of Marburg virus binding or cell entry | Marburg virus pseudotyped entry inhibition, cell reporter | Potency, µM (top dose mostly 37.8 µM), for inactives: at the highest dose activity change, negative = inhibition, hits mostly inhibitors | hit rate 1.8% among 300,000; calls by dose curve; tested in HEK293 cells; also: potency is read from the fitted curve at half-maximal effect; % is scaled to controls: 0 for no effect and ±100 for the full control effect
Shiga inhibitor: Shiga toxin inhibition. Vero cells, Shiga toxin protein synthesis inhibition reporter. hit rate 9.2% among 290,000. AID 2315. inhibition, % at 38.7 µM; in the data active = inhibition mostly above about 28%, no sharp cut-off; inactive = mostly below about 43%; also: 0% is about no effect
AMA1 RON2 block: disrupts binding of P. falciparum AMA1 to RON2; AlphaScreen AMA1-biotinylated RON2 peptide binding; Potency, µM (doses to about 58.2 µM), for inactives: at the highest dose activity change, negative = inhibition, usual class: inhibitors; hit rate 0.2% among 360,000; AID 720542; active = well fitted inhibition curve with a large enough effect; inconclusive = small, poorly fitted or top-dose-only effect; inactive = no such curve, though single readings can be large or run the other way;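 also: potency is read from the fitted curve at half-maximal effect; 0% = vehicle wells and -100% = peptide control; nearly all actives have a fitted effect of over 45% in size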
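AMA1 (3D7) with his tag at 25 nM final met compounds first, then biotinylated RON2 peptide at 25 nM; detection used donor plus acceptor beads, 10 µg/mL apiece, read by AlphaScreen after 30 min at room temperature.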
CHX counter: affects cycloheximide protein synthesis inhibition readout, counter-screen. cell reporter, cycloheximide protein synthesis inhibition counterscreen. max response, %. hit rate 12% among 300,000. AID 2314; in the data active = max response mostly above about 13%, no sharp cut-off; inactive = mostly below about 14%; also: read at 38.3 µM for the half of the compounds with a filed dose; 0% is about no effect
LASV entry inh: blocks Lassa virus binding to or entry into cells; Lassa virus pseudotype entry inhibition, cell reporter; Potency, µM (doses to about 37.9 µM), without a hit: at the highest dose activity change, negative = inhibition, hits mostly inhibitors; hit rate 1.2% among 300,000; AID 540256; calls by dose curve; tested in HEK293 cells; also: potency is read from the fitted curve at half-maximal effect; % is scaled to controls: 0 for no effect and ±100 for the full control effect; nearly all actives have a fitted effect of over 50% in size
* = called active by the depositor; ? = inconclusive; . = no result given; + = active, no number; [ ] = remark or other dose. The entries come from a sample that favours hits as a whole.

SMILES | Marburg entry inh | Shiga inhibitor | AMA1 RON2 block | CHX counter | LASV entry inh
CC1CN(S(=O)(=O)c2cccc(C(=O)OCc3cc(=O)oc4cc(O)ccc34)c2)CC(C)O1 (stereo not given) | ? | 3 | -29% | -1 | ?
CC(=O)c1ccc(NC(=S)N2CCCC2)cc1 | 23%[46.1 µM] | 30 | 1% | 18* | 11%[46.1 µM]
S=C(NC1CCCCC1)N1CCN(C2CCCCC2)CC1 | 0%[46.1 µM] | 13 | -16% | 14 | 1%
Fc1cc(F)cc(NC(=S)N2CCC(c3ccccc3)C2)c1 (stereo not given) | . | 138* | 11% | 41* | .
O=C(NCc1ccc(/C=c2\sc3n(c2=O)CCN=3)o1)C(=O)Nc1ccccc1 | . | 26 | . | 20 | .
CC(C)CCC(CCN1CCOCC1)c1ccc2c(c1)OCO2 (stereo not given) | 12µM* | -11 | ? | -2 | -22%
Cc1ccc(C)c(NC(=O)C2CCCN(S(=O)(=O)c3cccc4nsnc34)C2)c1 (stereo not given) | -2%[46.1 µM] | . | . | . | 20%[46.1 µM]
COc1cccc(-c2nnn(C/C(N)=N/O)n2)c1 | ? | -6 | 19% | 37* | 22%
CCc1ccc(C2c3c(-c4ccccc4O)n[nH]c3C(=O)N2Cc2cccnc2)cc1 (stereo not given) | -3%[46.1 µM] | . | . | . | ?
Cc1cc(C)c(S(=O)(=O)/N=C2\C=C(NS(=O)(=O)c3ccccc3)C(=O)c3ccccc32)c(C)c1 | ? | -2 | -16% | -1 | 23%[46.1 µM]
CCN(CC)S(=O)(=O)c1csc(C(=O)OCC(=O)c2ccccc2)c1 | -13% | 41* | -4% | 33* | -2%
O=C(/C=C/c1ccc(Cl)c(Cl)c1)N1CCc2ccccc21 | ? | + | -4% | 24* | 3%
Brc1cccc(-c2cnn3c(-c4ccccc4)cc(-c4ccccc4)nc23)c1 | 11%[46.1 µM] | . | . | . | 12%[46.1 µM]
O=C(NCC(=O)N1CCN(c2ccccc2O)CC1)c1ccccc1 | ? | 77* | -12% | 44* | 12%[46.1 µM]
Oc1[nH]c(=S)sc1C=C1N=c2ccccc2=N1 | 2%[14.2 µM] | 38* | 19% | 25* | 16%
O=C(Nc1nc2c(F)cc(F)cc2s1)C1CC(=O)N(Cc2ccco2)C1 (stereo not given) | . | 47 | -1% | 24* | .
COc1cccc2c(=O)c(SC(F)(F)C(F)C(F)(F)F)c(C)[nH]c12 (stereo not given) | -9% | 52* | 4% | 33 | 4%
Cc1ccccc1N1CCN(S(=O)(=O)c2nnc(NC(=O)c3ccc(C(C)C)cc3)s2)CC1 | . | . | . | . | -17%[46.1 µM]
COc1ccc(NC(=O)N2CCc3ccccc3C2)cc1 | ? | 78* | 46% | 63* | ?
NC(=O)c1nsc(C(=O)N(Cc2cccnc2)C(C(=O)NCc2ccc(F)cc2)c2ccc(F)cc2)c1N (stereo not given) | ? | -10 | 0% | -5 | ?
COc1cccc([C@@H]2Oc3ccc(OC)cc3C(=O)[C@H]2OC(=O)Nc2cc(OC)c(OC)c(OC)c2)c1 | 13%[14.2 µM] | 45* | -3% | 11* | -13%
O=C(Nc1ccc2c(c1)OCO2)N1CCCC1 | . | 55* | -3% | 9 | .
Cc1ccc(OCC(=O)Nc2ccc3c(c2)ncn3C)cc1 | -1%[46.1 µM] | . | 18% | . | 0%
COc1ccc(Nc2cc(C)nc(N)n2)cc1 | . | 37* | 10% | 20* | .
COc1ccc(-n2c(N)c(C#N)c3ccc([N+](=O)[O-])cc3c2=O)cc1 | 1% | + | 6% | 21 | 15%
SMILES | Marburg entry inh | Shiga inhibitor | AMA1 RON2 block | CHX counter | LASV entry inh
COC(=O)NCC=Cc1nc(CCCO)co1 | -24%[14.2 µM] | . | . | . | .
COC(=O)N1CCN(c2ccc(C)c(C)c2)CC1 | . | 65 | . | 23* | .
CCc1ccc(NC(=S)Nc2cccc(OC)c2)cc1 | 23% | 67* | 12% | 16* | -1%
COc1ccc(OC)c(N(C(=O)c2snc(C(N)=O)c2N)C(C(=O)NCc2ccccc2)c2ccc(O)cc2)c1 (stereo not given) | -15% | 1 | -25% | -3 | ?
COc1ccc(-c2cc3ccc(OCC(C)=O)cc3oc2=O)cc1OC | . | 27* | -12% | 25* | .
O=C(N/N=C/c1ccccc1O)C(=O)Nc1ccccn1 | -27% | 77* | 69% | 24* | -21%
Cc1cccc(N2CCn3c2nc2c3c(=O)n(CCCc3ccccc3)c(=O)n2C)c1 | . | . | . | . | 19%[46.1 µM]
CC1Oc2ccccc2C=C1/C=N/NC(=O)c1ccccc1O (stereo not given) | -2% | + | 94% | 43* | -24%
Cc1c(C#N)c(O)[nH]c(=O)c1N=Nc1ccc(S(N)(=O)=O)cc1 | 4%[46.1 µM] | -1 | ? | -6 | 0%[46.1 µM]
O=C(CSc1nc(=O)[nH]c2c1CCC2)NCc1ccc(F)cc1 | . | . | . | . | 8%[46.1 µM]
C/C(=N\NC(=O)c1cc(C)nc2ccccc12)c1ccco1 | ? | 1 | 6% | -1 | ?
Cc1cc(C)c2oc(-c3ccc(NC(=O)c4cc(Br)ccc4Cl)cc3)nc2c1 | . | . | . | . | 10%[46.1 µM]
Cc1ccccc1C(=O)OCc1nnc(-c2ccc(Cl)cc2)o1 | ? | 45* | 26% | 25* | 16%[46.1 µM]
N/C(=N\c1nc2ccccc2o1)NC(=O)c1ccccc1F | 52% | 100* | 62% | 47* | -11%
Cc1ccc(C(=O)NC(=S)NCc2ccccc2)cc1Br | . | . | 37% | . | .
N#CCSc1nc2c(cc1C#N)CCCCCC2 | -9% | 9 | -6% | -1 | ?
Cc1ccc(OCC(=O)NCCO)c(Br)c1 | -7%[46.1 µM] | 29 | 13% | 31* | 2%
CCN(CC)C(=O)C1=C(C)N(Cc2ccc(C(C)(C)C)cc2)C(=O)C(CC(=O)NCc2cccs2)C1 (stereo not given) | . | . | 7% | . | .
CCOc1ccccc1-n1nnnc1SCC(=O)NC(=O)Nc1ccc2c(c1)OCCO2 | ? | 20 | 0% | 13* | 3%
CCOC(=O)C1CCCN(c2ncnc3c2cnn3-c2ccc(Cl)cc2)C1 (stereo not given) | ? | 24 | 15% | 17* | ?
CCc1cc(C(=O)O)c(NC(=O)c2cc(OC)c(OC)c(OC)c2)s1 | 3%[46.1 µM] | 10 | -6% | 5 | 25%[46.1 µM]
Cc1occc1C(=O)N/N=C/C1=C(N2CCOCC2)C(=C\c2ccc(Cl)cc2)/CC1 | -7% | 13 | 41% | 24* | .
CC1(CCc2ccccc2)NC(=S)N(c2ccccc2)N1 (stereo not given) | 1% | 42* | 28% | 40* | ?
Cc1ccc2nc(N3C(=O)C(O)=C(C(=O)c4cc5ccccc5o4)C3c3cccs3)sc2c1 (stereo not given) | 3% | 98* | 12% | 62* | ?
COc1ccccc1N1CCN(C(=O)c2c(-c3c(F)cccc3Cl)noc2C)CC1 | ? | -3 | 0% | -1 | ?
Cc1ccc2nc(-c3ccc(NS(=O)(=O)c4c(C)n(C)c(=O)n(C)c4=O)cc3)sc2c1 | . | 121* | -6% | 67* | .
CCc1ccc(NC(=O)CN2C(=O)C(c3ccc(Cl)cc3)=NC23CCCCC3)cc1 | -5%[46.1 µM] | . | . | . | -2%[46.1 µM]
CSc1ccc(/C=N/NC(=O)c2ccc(O)cc2)cc1 | ? | 102* | -8% | 46* | ?
COc1cc(-c2nc3ccccn3c2/N=C/c2ccc(F)cc2)ccc1O | 22%[46.1 µM] | 24 | -8% | 16* | 17%[46.1 µM]
O=C(NC1CCCC1)c1ccc2c(=O)n(Cc3ccccc3)c(SCc3ccccc3F)nc2c1 | . | . | . | . | -10%[46.1 µM]
